# Screens deposited in PubChem BioAssay by several laboratories.
# Most compounds without a hit are left out; they make up all but 7.8% or so of the library.
# sEH inhibitor: blocks human soluble epoxide hydrolase activity. 91,000 compounds, 0.34% hits. recombinant human sEH enzymatic activity assay. inhibition, % at 2 µM. AID 707; in the data active means inhibition above about 80%
# Target sequence (P34913 whole entry, looked up): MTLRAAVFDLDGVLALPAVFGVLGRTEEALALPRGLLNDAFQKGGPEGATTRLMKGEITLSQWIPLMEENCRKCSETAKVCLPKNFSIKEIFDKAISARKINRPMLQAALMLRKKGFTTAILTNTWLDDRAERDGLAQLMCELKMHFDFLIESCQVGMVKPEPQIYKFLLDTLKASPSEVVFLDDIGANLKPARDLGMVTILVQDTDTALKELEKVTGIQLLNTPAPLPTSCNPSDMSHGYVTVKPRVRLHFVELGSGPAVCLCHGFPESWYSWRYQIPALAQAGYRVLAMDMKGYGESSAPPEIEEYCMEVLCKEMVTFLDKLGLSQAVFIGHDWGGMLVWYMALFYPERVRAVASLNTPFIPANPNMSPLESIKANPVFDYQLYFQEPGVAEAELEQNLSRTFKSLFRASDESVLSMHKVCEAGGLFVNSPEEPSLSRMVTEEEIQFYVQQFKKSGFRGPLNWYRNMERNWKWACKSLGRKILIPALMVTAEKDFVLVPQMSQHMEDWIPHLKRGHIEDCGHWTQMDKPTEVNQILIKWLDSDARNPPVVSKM
# PostGolgi yeast: growth inhibition of a yeast mutant, post-Golgi transport screen | 98,000 compounds, 0.9% hits | inhibition, % at 10 µM | AID 739 | post-Golgi transport phenotypic cell assay;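 further: yeast cells grown in 1536-well plates; yeast grown about 18 h at 30C before absorbance read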
# Cav32 inh: blocks human Cav3.2 T-type calcium channel | AID 449739 | B-score at 10 µM | Cav3.2-expressing cells, Fluo-4 calcium fluorescence FDSS; active compounds read low | 100,000 compounds, 4% hits | O95180;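 active means single-dose well whose peak fluorescence ratio is a statistical outlier from its plate by either plate-standardised score or position-corrected B-score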
# sEH activator: soluble epoxide hydrolase (human) activation. AID 717. 91,000 compounds, 0.04% hits. activation, % at 2 µM. P34913. purified human sEH enzymatic activity, activator screen; in the data active means activation above about 37%
# PostGolgi ctrl: inhibits growth of the yeast control strain; AID 738; inhibition, % at 10 µM; efflux-deficient yeast background strain, growth absorbance A615, 16 h; 98,000 compounds, 5% hits
# Hits are given with their value; 0 = inactive; - = no result given. Unless noted, no stated cut-off is given here; in the data, active means inhibition above about 30%; inactive means the rest.
SMILES,sEH inhibitor,PostGolgi yeast,Cav32 inh,sEH activator,PostGolgi ctrl
CCCC[C@@H]1CCCO[C@@](C(=O)NCc2ccccn2)(C(F)(F)F)C1,-,-,0,-,-
CCc1cccc(C)c1N(C(=O)Cn1c(COC)nc2ccccc21)C(C)COC (centres undefined),0,0,0,0,0
CN1CCN(C(=O)N2c3ccccc3C=Cc3ccccc32)CC1,-,0,0,-,0
CCOc1ccc2[nH]c(=O)c(CN(Cc3cccnc3)C(=O)Nc3ccccc3OC)cc2c1,0,0,0,0,0
COc1ccc(CN(C(=O)Cc2c[nH]c3ccccc23)C(C(=O)NC2CCCCC2)c2ccc(C)o2)cc1 (centres undefined),0,0,-7.3,0,0
COc1nc2ccc(C)cc2cc1-c1noc(-c2ccccc2)n1,0,0,0,0,31
Nn1c(SCC(=O)Nc2ccccc2)nnc1-c1cccnc1,0,0,0,0,0
COc1cccc(CNn2c(-c3cccc(C)c3)nc3ccccc3c2=O)c1O,0,0,0,0,46.8
COC(=O)C1=C(N)Oc2cc(N(C)C)ccc2C1c1ccccc1OC (centres undefined),0,0,-7,0,0
CCOC(=O)c1sc(C)c2c1NC(c1ccc(N(C)C)cc1)NC2=O (centres undefined),0,0,-3.6,0,0
COc1ccc(N2CCN(C(c3cccs3)C(C)NS(=O)(=O)c3ccccc3)CC2)cc1 (centres undefined),-,0,-,-,39
O=C(N/N=C/c1cccc(O)c1)c1csc2ccccc12,84.0,0,0,0,0
O=C(Nc1nnc(C(F)(F)F)s1)C1COc2ccccc2O1 (centres undefined),0,0,-4.2,0,0
Brc1ccc(/C=C/C=N/Nc2nc3ccccc3s2)cc1,0,0,0,0,0
CCCn1nc([N+](=O)[O-])c(C(C#N)c2nc3ccccc3s2)c(Cl)c1=O (centres undefined),0,100,-4.4,0,55
O=c1c2ccccc2nc(SCc2cn3ccsc3n2)n1-c1ccc(F)cc1,0,0,0,0,52
COc1ccccc1NC(=O)Cn1nnc(-c2ccccc2NC(=O)c2cc3ccccc3oc2=O)n1,0,0,0,0,0
COC(=O)c1ccc(CSc2nc3ccc(C)cc3[nH]2)o1,0,0,0,0,0
CCn1cc(C(=O)OCC(=O)NCc2ccc3c(c2)OCO3)c(=O)c2ccc(C)nc21,0,0,0,0,0
CCOC(=O)N1CCN(C(=O)C(CC)n2nc(C)c3sc4ccccc4c3c2=O)CC1 (centres undefined),0,0,0,0,0
Cc1cc(N)n2ncc(-c3cccc(Br)c3)c2n1,0,0,0,0,33.1
CN(C)c1ccc(-c2nnn(Cc3ccccc3Br)n2)cc1,0,0,0,0,31
CCn1c(SCC(=O)N2CCCc3ccccc32)nnc1-c1ccco1,-,49,0,-,0
CCOc1ccc(CCNC(=O)CCCN2C(=O)c3ccccc3C2=O)cc1OCC,0,0,0,0,0
CC(C)C(C(=O)NCc1ccco1)N(C(=O)CNS(=O)(=O)c1ccc(Cl)cc1)C1CCCC1 (centres undefined),0,0,-7.3,0,0
SMILES,sEH inhibitor,PostGolgi yeast,Cav32 inh,sEH activator,PostGolgi ctrl
C=CCc1ccccc1OCC(O)CN1CCN(c2ccccc2OC)CC1 (centres undefined),0,0,0,0,0
O=C(NCc1ccc(F)cc1)c1cc2sccc2n1Cc1ccc(F)cc1,0,-,0,0,-
CCc1cc(C(=O)NNC(=S)Nc2cccc(C)c2)cs1,0,-,0,0,-
O=C(COc1ccccc1)Nc1cccc2c1CCCC2,0,0,0,0,0
COc1ccc(C2C(C(=O)c3ccco3)=C(O)C(=O)N2Cc2cccnc2)cc1OC (centres undefined),0,0,0,0,33.8
O=C(NCCc1ccccc1)c1ccc(Cl)nc1,0,-,0,0,-
Cc1ccc(S(=O)(=O)N2CCN(CC(=O)NC3CCCc4ccccc43)CC2)cc1C (centres undefined),0,0,0,0,0
CCC(C)OC(=O)C1=C(C)O[C@]23OC(N)=C(C#N)[C@]12C(=O)c1ccccc13 (some centres undefined),0,-,0,0,-
O=[N+]([O-])c1ccc(-c2nnc(CSc3nc(-c4ccccc4)nc4ccc(F)cc34)o2)cc1,0,-,-,0,-
Cn1nc(C(F)(F)F)c2cc(NC(=O)OCc3ccc(F)cc3)sc21,0,0,0,0,0
CCn1c(NCc2cc(Br)ccc2NS(=O)(=O)c2ccc(C)cc2)nc2ccccc21,0,0,0,0,0
O=C(O)c1ccc(NC(=S)NC(NC(=O)c2ccco2)C(Cl)(Cl)Cl)cc1 (centres undefined),0,0,-4,0,0
Cc1sc(CO)c(Sc2ccccc2)c1C(=O)O,0,0,-,0,34
CN(C)C(=O)c1cc(F)ccc1Sc1cc(Cl)ccc1Cl,0,0,-,0,0
OC(COc1ccc2ccccc2c1Br)Cn1cnc(-c2ccccc2)c1 (centres undefined),0,0,0,0,52.6
